From PubChem BioAssay (NCI)
The panel holds about 83,000 compounds, 20% with a hit somewhere; the sample as a whole holds those more often.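 Testing used 96-well plates and a 48-hour single-concentration exposure. Example: -40 means 40% of the starting cells died.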 Unmarked numbers belong to inactive results. Active and inactive are the calls of the source. The calls were made as follows: active = growth percent below 10; inactive = the rest.

How the values were obtained:
Assay in all cases: NCI-60 one-dose screen, 48 h (100 = growth as untreated, 0 = no growth, -100 = all killed)
Conditions in all cases: 10 µM unless noted
SR leukemia = test system: SR leukemia
RPMI-8226 leukemia = test system: RPMI-8226 leukemia
OVCAR-8 ovarian = test system: OVCAR-8 ovarian
OVCAR-5 ovarian = test system: OVCAR-5 ovarian
OVCAR-4 ovarian = test system: OVCAR-4 ovarian
SK-OV-3 ovarian = test system: SK-OV-3 ovarian
IGROV1 ovarian = test system: IGROV1 ovarian
OVCAR-3 ovarian = test system: OVCAR-3 ovarian
HS 578T breast = test system: HS 578T breast
NCI/ADR-RES ovarian = test system: NCI/ADR-RES ovarian
T-47D breast = test system: T-47D breast
BT-549 breast = test system: BT-549 breast
MDA-MB-435 melanoma = test system: MDA-MB-435 melanoma
SW-620 colon = test system: SW-620 colon
MCF7 breast = test system: MCF7 breast
HCT-116 colon = test system: HCT-116 colon
HCC-2998 colon = test system: HCC-2998 colon
KM12 colon = test system: KM12 colon

| Compound | growth (SR leukemia) | growth (RPMI-8226 leukemia) | growth (OVCAR-8 ovarian) | growth (OVCAR-5 ovarian) | growth (OVCAR-4 ovarian) | growth (SK-OV-3 ovarian) | growth (IGROV1 ovarian) | growth (OVCAR-3 ovarian) | growth (HS 578T breast) | growth (NCI/ADR-RES ovarian) | growth (T-47D breast) | growth (BT-549 breast) | growth (MDA-MB-435 melanoma) | growth (SW-620 colon) | growth (MCF7 breast) | growth (HCT-116 colon) | growth (HCC-2998 colon) | growth (KM12 colon) |
| --- | --- | --- | --- | --- | --- | --- | --- | --- | --- | --- | --- | --- | --- | --- | --- | --- | --- | --- |
| CC(C)(C)c1ccc(OCCCCCCCN2CCNCC2)cc1 | -10.4% (active) | -17% (active) | 71.3% | 68.5% | 54% | 81.5% | 52% | 62% | 24.9% | 71.7% | 6.54% (active) | 69.7% | 50.8% | -31.9% (active) | -20.1% (active) | -1.04% (active) | -4.86% (active) | 36.1% |
| CC(C)c1cc(C(=O)O)c(O)c(C(C)C)c1.CC(C)c1cc(C(=O)O)c(O)c(C(C)C)c1.[Mn] | 93.5% | 98% | 101% | 116% | 96.3% | 110% | 114% | 96.9% | 107% | 118% | 82% | 91.2% | 108% | 106% | 104% | 103% | 134% | 98.1% |
| C[C@@H](Oc1ccc(C(=O)NS(=O)(=O)C(C)(C)C)cc1C(F)(F)F)c1ccc(Oc2ccccc2)cn1 | 29.7% | 71.5% | 41.2% | 86.5% | 67.2% | 69.6% | 37.4% | 8.19% (active) | 4.34% (active) | 66.4% | 39% | 27.6% | -50.1% (active) | 23.3% | 15% | 25.5% | 61.1% | 28.3% |
| CCN1CCN(C(=O)[C@]23CCC(C)(C)C[C@@H]2C2=CC[C@@H]4[C@@]5(C)C/C(=C/c6ccncc6)C(=O)C(C)(C)[C@@H]5CC[C@@]4(C)[C@]2(C)CC3)CC1 | -29.1% (active) | -32.1% (active) | 7.29% (active) | -20.4% (active) | 6.7% (active) | 16.2% | -9.63% (active) | -85.7% (active) | -23.6% (active) | -49.2% (active) | -2.08% (active) | -5.92% (active) | -29.9% (active) | -54.1% (active) | -53.6% (active) | -92.4% (active) | -68.8% (active) | -39.9% (active) |
| CC1(C)c2ccccc2C(=O)C1(Br)Cc1ccccc1 (stereo not drawn) | 53.5% | 46.8% | 93% | 73.7% | 63.6% | 110% | 92.5% | 65.4% | 84.1% | 72.8% | 60.6% | 105% | 61.3% | 36.6% | 81.3% | 54.9% | 78.4% | 90.9% |
| CC(C)(C)n1cc(-c2ccnc(NCCCNS(=O)(=O)c3ccc(Cl)cc3)c2)c(-c2cccc(F)c2)n1 | 32.9% | 52.3% | 84.7% | 77.2% | 90% | 91.7% | 69.5% | 84.2% | 87.9% | 73.5% | 46.5% | 74.7% | 85.6% | 70.2% | 60.5% | 51.9% | 63.4% | 60.5% |
| COc1ccc(-c2c(-c3nc4ccc(N5CCOCC5)cc4[nH]3)[nH]c(C)c2C(C)=O)cc1 | 47.8% | 3.61% (active) | 50.5% | 48.2% | 45.1% | 27.7% | 23.8% | 46% | 22.3% | 38.7% | 27.3% | 64.9% | 29.7% | 63.4% | 10.8% | 34.8% | 35% | 46.5% |
| CCN1CCN(c2nc(C)cc(N(CCCNc3ccnc4cc(Cl)ccc34)Cc3ccco3)n2)CC1 | -16.5% (active) | 8.04% (active) | 58.5% | 79.7% | 59.7% | 97.2% | 51.2% | 53% | 70.3% | 55.8% | 68.4% | 54.5% | 4.03% (active) | 39.3% | 32.3% | 42.5% | 88% | 67.9% |
| COc1cccc(-c2nn(-c3ccccc3)cc2-c2ccnc(NCCCN)c2)c1 | -10.5% (active) | 44% | 62% | 95.8% | 63.8% | 70.9% | 54.4% | 29.2% | 43.6% | 25% | 59.1% | 68.6% | -6.82% (active) | 43.5% | 41.8% | 45.1% | 65.6% | 71.9% |
| O=C1/C(=C\c2ccc(Br)o2)SC(=S)N1CCc1ccc(O)cc1 | 66.9% | 26.6% | 97.2% | 80% | 65.3% | 86.5% | 62.6% | 62.9% | 93.2% | 98.7% | 57.7% | 76.4% | 71.3% | 102% | 33.4% | 77.7% | 119% | 19.5% |
| O=Cc1nc2ccccc2[nH]1 | 83% | 96.9% | 100% | 104% | 110% | 94.2% | 107% | 111% | 95.4% | 106% | 91.9% | 101% | 107% | 101% | 96.4% | 88.5% | 107% | 99.8% |
| COC(=O)c1cc(=O)nc(N/N=C/c2ccc(C)cc2)s1 | 94.8% | 89.9% | 105% | 101% | 96.9% | 110% | 105% | 120% | 110% | 106% | 105% | 99.6% | 115% | 106% | 89.9% | 105% | 106% | 110% |
| CCc1ccccc1NC(=O)c1sc2nc3c(cc2c1N)CCCC3 | 9.86% (active) | 46.1% | 52.3% | 79.3% | 66.8% | 38.8% | 64.8% | 23.8% | 29.9% | 19.9% | 34.6% | 48.4% | 1.18% (active) | 26.7% | 19.8% | 18.7% | 78.9% | 27.9% |
| COc1ccc(-n2c(/C=C/c3ccc(O)c(OC)c3)cc(/C=C/c3ccc(O)c(OC)c3)nc2=O)cc1 | 14.2% | 21.4% | 66% | 112% | 62.5% | 62.3% | 63.5% | 41.4% | 62.5% | 84.3% | 51.8% | 30.9% | 29.6% | 29.8% | 19.7% | 21.1% | 94.9% | 42% |
| Cn1nc(-c2ccccc2)c2c(-c3ccccc3)onc2c1=O | 26.4% | 24.9% | 51.9% | 66.5% | 72.1% | 13.3% | 51.3% | 12.2% | 15.8% | 45.8% | 26.8% | 47.4% | -1.78% (active) | 28.9% | 23.6% | 42.5% | 74.5% | 33.7% |
| CCC(=O)c1c(C)[nH]c(C)c1C | 70.7% | 113% | 85.1% | 48.8% | 123% | 93% | 76.1% | 115% | 138% | 85.3% | 104% | 94% | 95.1% | 52.3% | 61.1% | 47.2% | 114% | 102% |
